PubChem BioAssay (NCI)
The panel holds about 83,000 compounds, 20% with a hit somewhere; the sample as a whole holds those more often.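 Treatment: one concentration, 48 hours, 96-well format. Scoring: percent growth, with anything below 10 considered active.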 Active and inactive are the calls of the source.

What was measured:
Assay in all cases: NCI-60 one-dose screen, 48 h (100 = growth as untreated, 0 = no growth, -100 = all killed)
Details in all cases: 10 µM unless noted
HCT-15 colon = test system: HCT-15 colon
HT29 colon = test system: HT29 colon
SNB-75 CNS = test system: SNB-75 CNS
SNB-19 CNS = test system: SNB-19 CNS
U251 CNS = test system: U251 CNS
PC-3 prostate = test system: PC-3 prostate
SK-MEL-5 melanoma = test system: SK-MEL-5 melanoma
UACC-62 melanoma = test system: UACC-62 melanoma
SK-MEL-28 melanoma = test system: SK-MEL-28 melanoma

Measured: growth

N#C/C(=C\c1ccc(-c2ccc(Cl)cc2)o1)c1nc(-c2ccco2)cs1
inactive: HCT-15 colon 86.3% | HT29 colon 102% | SNB-75 CNS 86.5% | SNB-19 CNS 93.4% | U251 CNS 96.9% | PC-3 prostate 92.8% | SK-MEL-5 melanoma 91.1% | UACC-62 melanoma 79.7% | SK-MEL-28 melanoma 97.5%

Cc1nn(-c2ccc(Cl)cc2)c(=O)n1CCn1cnc2ccccc21
inactive: HCT-15 colon 104% | HT29 colon 102% | SNB-75 CNS 106% | SNB-19 CNS 113% | U251 CNS 101% | PC-3 prostate 104% | SK-MEL-5 melanoma 113% | UACC-62 melanoma 101% | SK-MEL-28 melanoma 114%

COc1ccc(NC(=O)c2ccoc2COc2ccccc2)cc1
inactive: HCT-15 colon 89% | HT29 colon 107% | SNB-75 CNS 87.2% | SNB-19 CNS 89.6% | U251 CNS 96.1% | PC-3 prostate 91.3% | SK-MEL-5 melanoma 100% | UACC-62 melanoma 82.7% | SK-MEL-28 melanoma 94.6%

Cc1cc2nc3c4cc(Cl)ccc4n(CCN(C)C)c3nc2cc1C
active: HCT-15 colon -25.1% | HT29 colon 1% | UACC-62 melanoma -70.7% | SK-MEL-28 melanoma -59.3%
inactive: SNB-75 CNS 26.3% | SNB-19 CNS 15.4% | U251 CNS 12.3% | PC-3 prostate 27.2% | SK-MEL-5 melanoma 41%

COC(=O)[C@]12CC[C@@H](C(/C=C/c3cccnc3)=N/O)[C@@H]1[C@H]1CC[C@@H]3[C@@]4(C)CC(=C/c5cccnc5)/C(=N/O)C(C)(C)[C@@H]4CC[C@@]3(C)[C@]1(C)CC2
inactive: HCT-15 colon 23.4% | HT29 colon 32.8% | SNB-75 CNS 22.8% | SNB-19 CNS 71.9% | U251 CNS 52.9% | PC-3 prostate 20.8% | UACC-62 melanoma 15.7% | SK-MEL-28 melanoma 50.8%
active: SK-MEL-5 melanoma -21.5%

CCN1CCN(C(=O)[C@@]2(C)CC[C@]3(C)CC[C@]4(C)C(=CC(=O)[C@@H]5[C@@]6(C)CC[C@H](OCCC#N)C(C)(C)[C@@H]6CC[C@]54C)[C@@H]3C2)CC1
inactive: HCT-15 colon 69.5% | HT29 colon 42.6% | SNB-75 CNS 59.9% | SNB-19 CNS 103% | U251 CNS 64.2% | PC-3 prostate 72.1% | SK-MEL-5 melanoma 90.2% | UACC-62 melanoma 87.1% | SK-MEL-28 melanoma 67.7%

CN1CCN(c2ccc3nc(-c4[nH]ncc4Nc4ncnc5[nH]ccc45)[nH]c3c2)CC1
active: HCT-15 colon 4.21% | HT29 colon 7.01% | SNB-75 CNS -52.7% | SNB-19 CNS 2.27% | U251 CNS 7.05% | SK-MEL-5 melanoma -13% | UACC-62 melanoma 1.28% | SK-MEL-28 melanoma -11.3%
inactive: PC-3 prostate 11.7%

C/C(=N\NC(=O)C(C)SC(C)C(=O)N/N=C(\C)c1cccnc1)c1cccnc1 (stereo unspecified)
inactive: HCT-15 colon 102% | HT29 colon 94.1% | SNB-75 CNS 89.7% | SNB-19 CNS 110% | U251 CNS 110% | PC-3 prostate 101% | SK-MEL-5 melanoma 98.4% | UACC-62 melanoma 101% | SK-MEL-28 melanoma 113%

COc1ccc2nc(-c3c(-c4ccccc4)nc4ncccn34)[nH]c2c1
inactive: HCT-15 colon 96.5% | HT29 colon 94.1% | SNB-75 CNS 78.1% | SNB-19 CNS 101% | U251 CNS 99.5% | PC-3 prostate 97.3% | SK-MEL-5 melanoma 95.6% | UACC-62 melanoma 95.3% | SK-MEL-28 melanoma 91.5%

CC(=O)Oc1ccccc1C(=O)/C=C/c1cccc([N+](=O)[O-])c1
inactive: HCT-15 colon 54.9% | HT29 colon 48.8% | SNB-75 CNS 60.2% | SNB-19 CNS 81.1% | U251 CNS 54.3% | PC-3 prostate 71.1% | SK-MEL-5 melanoma 89.3% | UACC-62 melanoma 85.7% | SK-MEL-28 melanoma 95.6%

S=c1[nH]nc2ccccn12
inactive: HCT-15 colon 101% | HT29 colon 87.5% | SNB-75 CNS 88.7% | SNB-19 CNS 110% | U251 CNS 114% | PC-3 prostate 108% | SK-MEL-5 melanoma 92.3% | UACC-62 melanoma 108% | SK-MEL-28 melanoma 109%

C=C(C)[C@@H]1CC[C@]2(CN)CC[C@]3(C)[C@H](CC[C@@H]4[C@@](C)(CCCN)[C@H](C(=C)C)CC[C@]43C)[C@@H]12
inactive: HCT-15 colon 62.8% | HT29 colon 17.9% | SNB-75 CNS 79.8% | SNB-19 CNS 89.5% | U251 CNS 74% | PC-3 prostate 71.5% | SK-MEL-5 melanoma 88.3% | UACC-62 melanoma 100% | SK-MEL-28 melanoma 100%

CN1CCN(c2ccc3nc(-c4[nH]ncc4Nc4ncnc5c4OCCCN5)[nH]c3c2)CC1
active: HCT-15 colon -64.7% | HT29 colon -24.6% | SNB-75 CNS -93.1% | SNB-19 CNS -46% | U251 CNS -55.7% | PC-3 prostate -58.5% | SK-MEL-5 melanoma -93.4% | UACC-62 melanoma -74.9% | SK-MEL-28 melanoma -73.1%

Cc1oc(-c2ccccc2Cl)cc1C(=O)Nc1ccc(S(N)(=O)=O)cc1
inactive: HCT-15 colon 103% | HT29 colon 108% | SNB-75 CNS 89.9% | SNB-19 CNS 99.1% | U251 CNS 94.9% | PC-3 prostate 107% | SK-MEL-5 melanoma 97.3% | UACC-62 melanoma 95.8% | SK-MEL-28 melanoma 101%

COc1cnc2c(c1)C(=O)c1c-2n(CCCN2CCN(CCO)CC2)c(=O)c2cc([N+](=O)[O-])ccc12
inactive: SNB-75 CNS 73.1% | PC-3 prostate 44.4% | SK-MEL-5 melanoma 53.9% | UACC-62 melanoma 37.8% | SK-MEL-28 melanoma 102%
active: HCT-15 colon -26.3% | HT29 colon -85.7% | SNB-19 CNS -1.88% | U251 CNS -84.2%

C=C(C)[C@@H]1CC[C@]2(C)CC[C@]3(C)[C@H](CC[C@@H]4[C@@]5(C)CCCNC(C)(C)[C@@H]5CC[C@]43C)[C@@H]12
active: HT29 colon 3.37%
inactive: HCT-15 colon 19.2% | SNB-75 CNS 85.9% | SNB-19 CNS 96.3% | U251 CNS 11.9% | PC-3 prostate 78.9% | SK-MEL-5 melanoma 98.4% | UACC-62 melanoma 105% | SK-MEL-28 melanoma 105%

CC1=CC(=O)N(c2cccc3c(N4C(=O)C=C(C)C4=O)cccc23)C1=O
active: HCT-15 colon -2.7%
inactive: HT29 colon 18% | SNB-75 CNS 74.1% | SNB-19 CNS 102% | U251 CNS 83.9% | PC-3 prostate 94.8% | SK-MEL-5 melanoma 105% | UACC-62 melanoma 94.5% | SK-MEL-28 melanoma 103%

CCSc1sc(-c2ccc(C)cc2)nc1[P+](c1ccccc1)(c1ccccc1)c1ccccc1
inactive: SK-MEL-28 melanoma 15.2%
active: HCT-15 colon 1.86% | HT29 colon 2.52% | SNB-75 CNS -8.6% | SNB-19 CNS 8.14% | U251 CNS 9.48% | PC-3 prostate -11.5% | SK-MEL-5 melanoma -98.7% | UACC-62 melanoma -42.5%

O=C1c2cccc3cccc(c23)C(=O)N1CC#Cc1ccc2c3c(cccc13)C(=O)N(CCN1CCNCC1)C2=O
inactive: HCT-15 colon 61.7% | HT29 colon 23.5% | SNB-75 CNS 99.6% | SNB-19 CNS 86.2% | U251 CNS 56.4% | PC-3 prostate 85.5% | SK-MEL-5 melanoma 103% | UACC-62 melanoma 105% | SK-MEL-28 melanoma 13.5%

Cc1ccc2c(c1)c1nc3cc(C)c(C)cc3nc1n2CCN(C)C
inactive: HT29 colon 19% | SNB-75 CNS 23.9% | SNB-19 CNS 17.1% | U251 CNS 23.7% | PC-3 prostate 25% | SK-MEL-5 melanoma 15.4% | UACC-62 melanoma 12.3% | SK-MEL-28 melanoma 17.2%
active: HCT-15 colon 3.18%

Cc1ccc2c(c1)c(-c1nc(-c3c[nH]c4ncccc34)cs1)cn2C
inactive: HCT-15 colon 86.5% | HT29 colon 69% | SNB-75 CNS 91.2% | SNB-19 CNS 107% | U251 CNS 98.6% | PC-3 prostate 85.7% | SK-MEL-5 melanoma 98.8% | UACC-62 melanoma 94.5% | SK-MEL-28 melanoma 109%

COc1cc(-c2cc(-c3nc4ccccc4[nH]3)[nH]n2)cc(OC)c1OC
active: PC-3 prostate 5.47% | SK-MEL-5 melanoma -44.4%
inactive: HCT-15 colon 48.8% | HT29 colon 69.3% | SNB-75 CNS 51.9% | SNB-19 CNS 86.9% | U251 CNS 55.8% | UACC-62 melanoma 34.5% | SK-MEL-28 melanoma 61.8%

O=C(/C=C/c1ccc2ccccc2c1)Nc1ncc(Cc2ccccc2)s1
inactive: HCT-15 colon 55.7% | HT29 colon 69.5% | SNB-75 CNS 34.4% | SNB-19 CNS 69.5% | U251 CNS 25.8% | PC-3 prostate 71.2% | SK-MEL-5 melanoma 92.8% | UACC-62 melanoma 59.8% | SK-MEL-28 melanoma 85%

NC1=NN=C2N(N)C(=O)c3cnn(-c4ccccc4)c3N2c2nc(-c3ccccc3)cc(-c3ccccc3)c21
inactive: HCT-15 colon 99.8% | HT29 colon 102% | SNB-75 CNS 86.2% | SNB-19 CNS 93.5% | U251 CNS 96.3% | PC-3 prostate 90.5% | SK-MEL-5 melanoma 94% | UACC-62 melanoma 82.9% | SK-MEL-28 melanoma 118%

CC(C)c1cc(C(=O)O)c(O)c(C(C)C)c1.CC(C)c1cc(C(=O)O)c(O)c(C(C)C)c1.[Mn]
inactive: HCT-15 colon 108% | HT29 colon 119% | SNB-75 CNS 106% | SNB-19 CNS 91.6% | U251 CNS 98.3% | PC-3 prostate 98.2% | SK-MEL-5 melanoma 94.3% | UACC-62 melanoma 94.9% | SK-MEL-28 melanoma 113%

CC(=O)n1c(/C(C#N)=C/c2ccc(N(C)C)cc2)cc2ccccc21
inactive: HCT-15 colon 23.9% | SNB-19 CNS 35.8% | U251 CNS 36.4% | PC-3 prostate 39.4% | SK-MEL-5 melanoma 29.7% | UACC-62 melanoma 26.8% | SK-MEL-28 melanoma 60.8%
active: HT29 colon 9.7% | SNB-75 CNS -6.19%

N#CC1=C(N)Oc2c(c(N)nn2-c2ccccc2)C1c1ccc(Cl)cc1Cl (stereo unspecified)
inactive: HCT-15 colon 100% | HT29 colon 115% | SNB-75 CNS 73.2% | SNB-19 CNS 95.2% | U251 CNS 91.6% | PC-3 prostate 94.5% | SK-MEL-5 melanoma 101% | UACC-62 melanoma 88.7% | SK-MEL-28 melanoma 104%

N#C/C(=C\c1ccc(-c2ccc(Br)cc2)o1)c1nc(-c2cccs2)cs1
inactive: HCT-15 colon 98.8% | HT29 colon 105% | SNB-75 CNS 97% | SNB-19 CNS 95.1% | U251 CNS 99.3% | PC-3 prostate 95.9% | SK-MEL-5 melanoma 99.6% | UACC-62 melanoma 86.2% | SK-MEL-28 melanoma 99.1%

CCN1CCN(C(=O)[C@@]2(C)CC[C@]3(C)CC[C@]4(C)C(=CC(=O)[C@@H]5[C@@]6(C)CC[C@H](OC7C[C@@H](O)[C@@H](O)C(C)O7)C(C)(C)[C@@H]6CC[C@]54C)[C@@H]3C2)CC1 (stereo partly specified)
active: HT29 colon 1.72% | SK-MEL-5 melanoma -5.54% | UACC-62 melanoma -69.3% | SK-MEL-28 melanoma -7.89%
inactive: HCT-15 colon 34.2% | SNB-75 CNS 86.7% | SNB-19 CNS 39% | U251 CNS 10.3% | PC-3 prostate 42.1%
